Results filed as inconclusive are left out. Active and inactive are the calls of the source. Calls follow the shape of the dose curve; as a rule, active = well fitted inhibition curve with a large enough effect in the signal ratio in the repeat runs (not every such curve was filed as active); inconclusive = weak or mixed curves, or effect the other way; inactive = no such curve, though single readings can be large or run the other way; the % refers to the signal ratio.
% is scaled to controls: 0 for no effect and ±100 for the full control effect.

Chain of Peroxisome proliferator-activated receptor delta (Homo sapiens) (Q03181 whole entry, looked up): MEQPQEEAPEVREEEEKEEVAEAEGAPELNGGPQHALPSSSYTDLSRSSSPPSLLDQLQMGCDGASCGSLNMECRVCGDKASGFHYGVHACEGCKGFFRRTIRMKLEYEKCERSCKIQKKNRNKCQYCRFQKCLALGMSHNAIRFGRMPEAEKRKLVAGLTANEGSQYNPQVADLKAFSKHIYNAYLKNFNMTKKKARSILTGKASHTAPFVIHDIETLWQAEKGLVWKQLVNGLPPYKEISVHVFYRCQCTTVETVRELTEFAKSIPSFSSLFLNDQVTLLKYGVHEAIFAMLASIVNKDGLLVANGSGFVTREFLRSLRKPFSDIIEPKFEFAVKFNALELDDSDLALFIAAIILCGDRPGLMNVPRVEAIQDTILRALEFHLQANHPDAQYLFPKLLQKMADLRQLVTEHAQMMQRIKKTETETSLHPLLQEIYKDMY

For this test, the target named is Peroxisome proliferator-activated receptor delta (Homo sapiens) (UniProt Q03181). The test can be described thus: qHTS assay to identify small molecule antagonists of the peroxisome proliferator-activated receptor delta (PPARd) signaling pathway (AID 743215).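 Also: cells stimulated with agonist L165041 at 300 nM final during compound exposure.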 The conditions noted are these: HEK293H PPARd-UAS-bla, beta-lactamase FRET ratio, antagonist, 17 h; series mostly up to 62 µM; ratio activity, negative = inhibition: at the top concentration. An excerpt:
U.S. Tox21 Program National Center for Advancing Translational Sciences [NCATS] NIH Chemical Genomics Center [NCGC] U.S. Environmental Protection Agency [EPA] National Institutes of Environmental Health Sciences [NIEHS] National Toxicology Program [NTP] U.S. Food and Drug Administration [FDA] Tox21 Assay Overview: The peroxisome proliferator-activated receptors (PPARs) are lipid-activated transcription factors of the nuclear receptor superfamily with three distinct subtypes namely PPAR alpha, PPAR delta (PPARd) and PPAR gamma. All these subtypes heterodimerizes with Retinoid X receptor (RXR) and have different physiological functions. […] To identify the compounds that inhibit PPAR-delta signaling, GeneBLAzer PPAR delta UAS-bla HEK293H cell line (Invitrogen, Carlsbad, CA, USA) containing a beta-lactamase reporter gene under the control of an Upstream Activator Sequence (UAS) was used to screen the Tox21 compound library.
Tox21 Assay Protocol Summary: PPARd-bla cells were dispensed at 3000 cells/5uL/well in 1536-well black wall/clear bottom plates using a Multidrop Combi (Thermo Fisher Scientific, Waltham, MA) dispenser. After the assay plates were incubated at 37 C and 5% CO2 for 5 h, 23 nL of compounds dissolved in DMSO, positive controls or DMSO only was transferred to the assay plate by a Pintool station (Kalypsys, San Diego, CA), followed by addition of 1ul L165041 (300 nM, final concentration in the wells). The assay plates were incubated at 37 C for 17 h, and then 1 uL of LiveBLAzerTM B/G FRET substrate was added using a Bioraptr Flying Reagent Dispenser (FRD) workstation (Beckman Coulter, Indianapolis, IN, USA). The assay plates were incubated at room temperature for 2 h and fluorescence intensity was measured by an Envision plate reader (PerkinElmer, Shelton, CT).
Background: qHTS replaces the single test concentration by a dilution series.
As for `C=CC(=O)NC(C)(C)CS(=O)(=O)O`, the result was inactive. On to `CCCCCCCC(=O)OCC(O)CO` (stereo not given), for which the “ratio activity, negative = inhibition” value was -0.236% (inactive). As for `O=c1cc[nH]c(=O)[nH]1`, the result was inactive. On the same count and under the same terms, the result for `CCCCCCCCCCCCCCCCCC(=O)OCC(O)CO` (stereo not given) reads “inactive”; that for `COc1ccc(O)cc1`, “inactive”; that for `NC(=O)OCC(COC(N)=O)c1ccccc1`, “inactive”. For the compound `CCCCCCCCOc1ccc(C(=O)c2ccccc2)c(O)c1`, the result was inactive.

Regarding `N[C@@H](Cc1c[nH]c2ccc(O)cc12)C(=O)O`, the result was inactive.

For the compound `Nc1ccc(N=Nc2ccccc2)c(N)n1`, the result was inactive.

`C#C[C@]1(O)CC[C@H]2[C@@H]3CCC4=CC(=O)CC[C@@H]4[C@H]3CC[C@@]21CC`: the result was inactive. On to `NCCNc1cccc2ccccc12`, for which the “ratio activity, negative = inhibition” value is 0.0949% (inactive). The same measure, in the same setting: the result for `COc1ccccc1O` reads -4.3% [at 80.4 µM] (inactive). Take `Cc1ccc(O)c(-n2nc3ccccc3n2)c1`: the result was inactive. Turning to `COCC(C)N` (stereo not given), the outcome was inactive. Consider `NC(=O)N1c2ccccc2C=Cc2ccccc21`, for which the outcome was inactive. As for `CC(C)Cc1ccc(C(C)C(=O)O)cc1` (stereo not given), the result was inactive. On the same count and under the same terms, for `Cn1cnc2c1c(=O)[nH]c(=O)n2C` the value was “inactive”. As for `CN/C(=C\[N+](=O)[O-])NCCSCc1ccc(CN(C)C)o1`, the “ratio activity, negative = inhibition” value was 2.82% (inactive). Turning to `NC(=O)NO`, the outcome was inactive.

Consider `COc1cc(O)c(C(=O)c2ccccc2)cc1S(=O)(=O)O`, for which the outcome was inactive. Still for that read-out and setting: for `CCCCC/C(C=O)=C\c1ccccc1` the value was “inactive”. Regarding `O=C(O)CCCCC1CCSS1` (stereo not given), the “ratio activity, negative = inhibition” value was 6.49% (inactive). On to `Cc1c(N(C)C)c(=O)n(-c2ccccc2)n1C`, for which the result was inactive. As to `OCCCc1ccccc1`, the result was inactive.

For the compound `C=CCOC(=O)CC(C)C`, the result was inactive.

`CC(C)(C)NCC(O)c1ccc(O)c(CO)c1` (stereo not given): the result was inactive. On the same count and under the same terms, for `CCCCCCCCCCCCCC(=O)OC(C)C` the value was “inactive”; for `CC1=C(/C=C/C(C)=C/C=C/C(C)=C/C(=O)O)C(C)(C)CCC1`, “inactive”; for `NC(N)=NC(N)=NCCc1ccccc1`, “inactive”. On the same count and under the same terms, for `NC(=O)c1ccc([N+](=O)[O-])cc1Cl` the value was “inactive”; for `O=C1CCCCCN1`, “inactive”; for `CCn1cc(C(=O)O)c(=O)c2ccc(C)nc21`, “inactive”. Still for that read-out and setting: the result for `C[C@]12CC[C@@H]3c4ccc(O)cc4C[C@@H](CCCCCCCCCS(=O)CCCC(F)(F)C(F)(F)F)[C@H]3[C@@H]1CC[C@@H]2O` (stereo not given in full) reads “inactive”; that for `CC(=O)OC/C=C(C)/C=C/C=C(C)/C=C/C1=C(C)CCCC1(C)C`, “inactive”. As for `O=C(O)Cc1cccc2ccccc12`, the result was inactive.

As to `CC(=O)c1ccc(S(=O)(=O)NC(=O)NC2CCCCC2)cc1`, the result was inactive. Take `COc1ccc(C(=O)c2ccccc2)c(O)c1`: the outcome was inactive. Consider `O=C(O)CN(CC(=O)O)CC(=O)O`, for which the result was inactive.

As to `C[C@]12C[C@H](O)[C@H]3[C@@H](CCC4=CC(=O)CC[C@@]43C)[C@@H]1CC[C@@H]2C(=O)CO`, the outcome was inactive. With `COc1ccccc1NC(=O)CC(C)=O`, the outcome was inactive.
